In PubChem BioAssay:

System: XIP peptide (Xip251-270) binding
Test: XIP fragment 251-270 binding compounds – biochemical, small-molecule microarray, fluorescence 635/667 nm, 0.1 µg/mL protein, primary screen (AID 1182)
Conditions: fluorescent protein binding, 635 nm, higher = more signal, called active from +8 up or from −8 down

Composite z-score, inactive:
COC(=O)C1(C)C=C2C(=C(c3ccccc3)C(=O)C2C)CN1 (stereo unspecified) -0.21
C=CCC(OC(C)=O)[C@@H]1[C@@H](N(Cc2cc3ccccc3o2)C(=O)Cc2ccc(F)cc2)c2cc(OCCCO)ccc2N1C(=O)Cc1ccc(OC)cc1 (stereo partly specified) -0.386
COc1ccccc1CN1C(=O)c2ccccc2[C@@]2(Cc3ccccc3N(C(C)C)C2=O)[C@@H]1c1ccc(CO)cc1 0.496
N#Cc1ccc(NN2C(C(O)c3cc(C(F)(F)F)cc(C(F)(F)F)c3)C=CC3C(=O)N(c4ccccc4)C(=O)C32)cc1 (stereo unspecified) 1.67
COc1ccccc1CN1C(=O)c2ccccc2[C@@H](C(=O)NCC(F)(F)F)[C@@H]1c1ccc(CO)cc1 -0.51
CN(C)C(=O)[C@@]1(Cc2ccccc2)N=C(c2ccc(OCCCO)cc2)O[C@H]1c1ccccc1CN=[N+]=[N-] 2.74
CCCCC(=C=CC[C@H](O)c1ccccc1OCCO)C[C@H](O)COCc1ccccc1 1.03
CCCC[C@@H]1C[C@H]1[C@@H](NS(=O)(=O)c1cccc2cccnc12)c1ccc(-c2ccccc2)cc1 -0.111
Cn1cccc1C(O)C1C=CC2C(=O)NC(=O)C2N1Nc1ccccn1 (stereo unspecified) -0.262
C=C(/C(=C/C[C@H](OC(=O)c1ccncc1)c1ccc(OCCO)cc1)c1cnc2ccccc2c1)C(C)C 0.782
COC(=O)[C@@]1(Cc2ccc(F)cc2)[C@H]2c3cc(C(=O)N(C)C)n(Cc4ccc(OC)c(OC)c4)c3C[C@H]2CN1C(=O)c1ccccc1 0.316
